# Reference: the supplement of paper PMC9492666
# System: HCC1937
# Experiment: relative cell viability, compound + erastin, vs DMSO (fraction of DMSO control); higher = less growth inhibition
# Settings: 72 h
# 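Further: viability read by CCK-8 kit in 96-well plates, part of a combination screen pairing lipid-metabolism-targeting compounds with erastin.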
row,SMILES,relative cell viability
1,O=C(c1ccc(NS(=O)(=O)c2cccc3cccnc23)cc1)N1CCN(CC2CC2)CC1 [Mitapivat] + CCOc1ccccc1-n1c(C(C)N2CCN(C(=O)COc3ccc(Cl)cc3)CC2)nc2ccccc2c1=O [erastin],0.596
2,N=C(N)NCCC(=O)O [3-Guanidinopropionic Acid] + CCOc1ccccc1-n1c(C(C)N2CCN(C(=O)COc3ccc(Cl)cc3)CC2)nc2ccccc2c1=O [erastin],0.714
3,O=C1/C(=C/c2cccs2)CC/C1=C\c1cccs1 + CCOc1ccccc1-n1c(C(C)N2CCN(C(=O)COc3ccc(Cl)cc3)CC2)nc2ccccc2c1=O [erastin],0.514
4,C=C(C)[C@@H]1CC[C@]2(CO)CC[C@]3(C)[C@H](CC[C@@H]4[C@@]5(C)CC[C@H](O)C(C)(C)[C@@H]5CC[C@]43C)[C@@H]12 [Betulin] + CCOc1ccccc1-n1c(C(C)N2CCN(C(=O)COc3ccc(Cl)cc3)CC2)nc2ccccc2c1=O [erastin],0.524
5,C[C@H](CCOc1cccc(CC(=O)O)c1)N(Cc1cccc(C(F)(F)F)c1Cl)CC(c1ccccc1)c1ccccc1 [RGX-104 free Acid] + CCOc1ccccc1-n1c(C(C)N2CCN(C(=O)COc3ccc(Cl)cc3)CC2)nc2ccccc2c1=O [erastin],0.564
6,CNC(=O)c1cccc(NC(=O)N2CCC(Oc3ccccc3Cl)CC2)c1 + CCOc1ccccc1-n1c(C(C)N2CCN(C(=O)COc3ccc(Cl)cc3)CC2)nc2ccccc2c1=O [erastin],0.566
7,c1cc(-c2cnn3cc(-c4ccc(OCCN5CCCCC5)cc4)cnc23)ccn1 [Dorsomorphin] + CCOc1ccccc1-n1c(C(C)N2CCN(C(=O)COc3ccc(Cl)cc3)CC2)nc2ccccc2c1=O [erastin],0.137
8,O=S(=O)(c1ccccc1)N(CC(F)(F)F)c1ccc(C(O)(C(F)(F)F)C(F)(F)F)cc1 + CCOc1ccccc1-n1c(C(C)N2CCN(C(=O)COc3ccc(Cl)cc3)CC2)nc2ccccc2c1=O [erastin],0.835
9,CCC(CC)CC1(C(=O)Nc2ccccc2SC(=O)C(C)C)CCCCC1 [Dalcetrapib] + CCOc1ccccc1-n1c(C(C)N2CCN(C(=O)COc3ccc(Cl)cc3)CC2)nc2ccccc2c1=O [erastin],0.737
10,COc1cc(C(C)=O)ccc1O [Acetovanillone] + CCOc1ccccc1-n1c(C(C)N2CCN(C(=O)COc3ccc(Cl)cc3)CC2)nc2ccccc2c1=O [erastin],0.508
11,N#Cc1ccc(Oc2cccc(NC(=O)Nc3ccc(Cl)c(C(F)(F)F)c3)c2)cc1 + CCOc1ccccc1-n1c(C(C)N2CCN(C(=O)COc3ccc(Cl)cc3)CC2)nc2ccccc2c1=O [erastin],0.0713
12,O=C(c1c2ccccc2cc2ccccc12)N1CCC(N2CCC[C@@H](C(=O)N3CCOCC3)C2)CC1 + CCOc1ccccc1-n1c(C(C)N2CCN(C(=O)COc3ccc(Cl)cc3)CC2)nc2ccccc2c1=O [erastin],0.514
13,CCc1ccc(CCOc2ccc(CC3SC(=O)NC3=O)cc2)nc1 (stereo not drawn) [Pioglitazone] + CCOc1ccccc1-n1c(C(C)N2CCN(C(=O)COc3ccc(Cl)cc3)CC2)nc2ccccc2c1=O [erastin],0.803
